The results in this text go back to ChEMBL document CHEMBL5606458, “ASAP - ZIKV NS2B-NS3 protease fluorescence single point” (2024).

Molecules are shown by their SMILES. Out of some 2,700 compounds screened, about 160 (5.9%) showed an effect of 50% or more. Shown is part of a subset that was picked to be rich in strong results.

The assay addresses Nonstructural protein 3 (Zika virus) (UniProt A0A024AXB9).
[1] abbreviates: PRVABC59, Concentration 15.0 uM, Number of replicates 1.0.

Sequence of Nonstructural protein 3 (Zika virus) (A0A024AXB9 as listed by the source): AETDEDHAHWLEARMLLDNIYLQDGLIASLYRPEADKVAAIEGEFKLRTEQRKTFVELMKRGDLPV

Turning to `O=C(NCc1ccccc1-c1ccccc1)c1cc(Cl)ccc1NS(=O)(=O)c1ccc(Oc2ccccc2Cl)cc1`, the inhibition (in general, the drop in the measured response relative to a control, in per cent) under setting [1] came out at 13.1%.

For `O=C(NCc1coc(-c2ccccc2)n1)c1cc(Cl)ccc1NS(=O)(=O)c1ccc(Oc2ccccc2Cl)cc1`, the inhibition under setting [1] was 45.4%.

In the case of `O=C(NCc1nnc(-c2ccccc2)o1)c1cc(Cl)ccc1NS(=O)(=O)c1ccc(Oc2ccccc2Cl)cc1`, under setting [1], the inhibition worked out at 54.2%.

With `O=C(NCc1ccc(-c2ccccc2)cc1)c1cc(Cl)ccc1NS(=O)(=O)c1ccc(Oc2ccccc2Cl)cc1`, the inhibition under setting [1] came to 9%.

In the case of `O=C(NCc1cccc(-c2ccccc2)c1)c1cc(Cl)ccc1NS(=O)(=O)c1ccc(Oc2ccccc2Cl)cc1`, under setting [1], the inhibition turned out to be 54.4%.

As for `O=C(NCc1ccccc1)c1cc(Cl)ccc1NS(=O)(=O)c1ccc(Oc2ccccc2Cl)cc1`, the inhibition under setting [1] was determined as 11.2%.

Turning to `Cn1cccc(CN2CCC(c3c[nH]c4cccnc34)CC2)c1=O`, the inhibition (PRVABC59, Concentration 49.5 uM, Number of replicates 2.0, Standard deviation 0.07177165759495889 %) is -0.869%; the inhibition (PRVABC59, Concentration 99.01 uM, Number of replicates 2.0, Standard deviation 0.38070186159308106 %) was found to be 1.77%; the inhibition (PRVABC59, Concentration 198.0 uM, Number of replicates 2.0, Standard deviation 0.010921765735719036 %) came to 3.27%.

On to `O=C(c1cc(Cl)ccc1NS(=O)(=O)c1ccc(Oc2ccccc2Cl)cc1)N1CCNC(=O)C12CCCCC2`, for which the inhibition under setting [1] was found to be 17.6%.

Turning to `COc1ccccc1[C@H](C)NC(=O)C1CCN(c2ccc(C=O)cc2)CC1`, the inhibition (PRVABC59, Concentration 10.0 uM, Number of replicates 1.0) turned out to be 25.4%.

For the molecule `Cc1cc(N)cc(CNC(=O)c2ccccc2Cc2cccc3c(CO)cc(C)nc23)c1`, the inhibition by setting is: (PRVABC59, Concentration 49.95 uM, Number of replicates 2.0, Standard deviation 0.03145975642768365 %) 34.6%; (PRVABC59, Concentration 99.9 uM, Number of replicates 2.0, Standard deviation 1.7408307334956623 %) 60.7%.

As to `Cc1cc(CO)c2cccc(NCc3ccc(C(N)=O)cc3)c2n1`, the inhibition (PRVABC59, Concentration 49.95 uM, Number of replicates 2.0, Standard deviation 0.6911398690966805 %) was -7.9% and the inhibition (PRVABC59, Concentration 99.9 uM, Number of replicates 2.0, Standard deviation 1.6597447488203414 %) is -2.82%.

With `Cc1cc(CO)c2cccc(NCc3ccc(S(N)(=O)=O)cc3)c2n1`, the inhibition (PRVABC59, Concentration 49.95 uM, Number of replicates 2.0, Standard deviation 2.3986730749821903 %) is -5.11% and the inhibition (PRVABC59, Concentration 99.9 uM, Number of replicates 2.0, Standard deviation 1.886822696290366 %) is -8.96%.

In the case of `Cc1cc(N)cc(CNc2cccc3c(CO)cc(C)nc23)c1`, the inhibition is 36.2% (PRVABC59, Concentration 49.95 uM, Number of replicates 2.0, Standard deviation 0.17563299841544527 %) and 52.6% (PRVABC59, Concentration 99.9 uM, Number of replicates 2.0, Standard deviation 0.025091199030293523 %).

As for `Cc1cc(N)cc(CNC(=O)c2cccc(Cc3cccc4c(CO)cc(C)nc34)c2)c1`, the inhibition worked out at 22.4% (PRVABC59, Concentration 49.95 uM, Number of replicates 2.0, Standard deviation 0.660675115468642 %) and 46.9% (PRVABC59, Concentration 99.9 uM, Number of replicates 2.0, Standard deviation 1.0067445744655332 %).

Consider `Cc1cc(N)cc(CNC(=O)Cc2cccc3c(CO)cc(C)nc23)c1`, for which the inhibition runs as follows: (PRVABC59, Concentration 49.95 uM, Number of replicates 2.0, Standard deviation 1.6254724488978287 %) 7.61%; (PRVABC59, Concentration 99.9 uM, Number of replicates 2.0, Standard deviation 2.5640510708053585 %) 31.2%.

Take `Cc1c(C(=O)N2CCC(n3cc(CO)nn3)CC2)[nH]c2cc(Cl)cc(Cl)c12`: the inhibition was determined as 4.02% (PRVABC59, Concentration 49.5 uM, Number of replicates 2.0, Standard deviation 1.4208906347015848 %); 9.8% (PRVABC59, Concentration 99.01 uM, Number of replicates 2.0, Standard deviation 0.494827603753062 %); 15.6% (PRVABC59, Concentration 198.0 uM, Number of replicates 2.0, Standard deviation 0.23449629857012413 %).

For the molecule `Cc1cc(CO)c2cccc(Cc3ccccc3C(=O)Nc3cc(C)on3)c2n1`, the inhibition (PRVABC59, Concentration 49.95 uM, Number of replicates 2.0, Standard deviation 0.7445712834152752 %) is -2.77% and the inhibition (PRVABC59, Concentration 99.9 uM, Number of replicates 2.0, Standard deviation 1.0119877161772735 %) was 0.512%.

Consider `Cc1cc(CO)c2cccc(CC(=O)Nc3cc(C)on3)c2n1`, for which the inhibition runs as follows: (PRVABC59, Concentration 49.95 uM, Number of replicates 2.0, Standard deviation 1.089187856250299 %) 91.5%; (PRVABC59, Concentration 99.9 uM, Number of replicates 2.0, Standard deviation 0.03053454880917251 %) 93.2%.

Regarding `Cc1cc(CO)c2cccc(CC(=O)Nc3cc(C)[nH]n3)c2n1`, the inhibition is, setting by setting: (PRVABC59, Concentration 49.95 uM, Number of replicates 2.0, Standard deviation 1.1960706203468343 %) 0.209%; (PRVABC59, Concentration 99.9 uM, Number of replicates 2.0, Standard deviation 0.6463869966486608 %) 7.1%.

`Cc1cc(CO)c2cccc(Cc3cccc(C(=O)Nc4cc(C)[nH]n4)c3)c2n1`: the inhibition was 6.52% (PRVABC59, Concentration 49.95 uM, Number of replicates 2.0, Standard deviation 3.093641395210206 %) and 9.51% (PRVABC59, Concentration 99.9 uM, Number of replicates 2.0, Standard deviation 2.134087804085351 %).

On to `Cc1cc(CO)c2cccc(Cc3cccc(C(=O)Nc4cc(C)on4)c3)c2n1`, for which the inhibition is, setting by setting: (PRVABC59, Concentration 49.95 uM, Number of replicates 2.0, Standard deviation 0.5505632705734445 %) 18.4%; (PRVABC59, Concentration 99.9 uM, Number of replicates 2.0, Standard deviation 1.053935557806211 %) 51.2%.

Take `Cc1cc(CO)c2cccc(CC(=O)Nc3cc(O)[nH]n3)c2n1`: the inhibition is, setting by setting: (PRVABC59, Concentration 49.95 uM, Number of replicates 2.0, Standard deviation 0.5293246306718348 %) -5.29%; (PRVABC59, Concentration 99.9 uM, Number of replicates 2.0, Standard deviation 0.9008701737196211 %) 1.86%.

For the molecule `CNC(=O)c1nc(Cl)ccc1NS(=O)(=O)c1ccc(Oc2ccccc2Cl)cc1`, the inhibition (PRVABC59, Concentration 49.5 uM, Number of replicates 2.0, Standard deviation 0.024233932131581936 %) was -1.72%.

For the molecule `O=C(Nc1nc(Cl)nc2nc[nH]c12)c1cc(Cl)ccc1NS(=O)(=O)c1ccc(Oc2ccccc2Cl)cc1`, under setting [1], the inhibition worked out at 22.5%.

For the molecule `Cc1nn([C@@H](C)c2nnnn2C2CC2)cc1C1CCNCC1`, the inhibition (PRVABC59, Concentration 49.5 uM, Number of replicates 2.0, Standard deviation 2.3033064314790743 %) was -1.29%; the inhibition (PRVABC59, Concentration 99.01 uM, Number of replicates 2.0, Standard deviation 2.6844291293545366 %) was -0.376%; the inhibition (PRVABC59, Concentration 198.0 uM, Number of replicates 2.0, Standard deviation 0.3562668047004051 %) is -3.04%.

Take `CC(C)(C)c1csc(NC(=O)c2cc(Cl)ccc2NS(=O)(=O)c2ccc(Oc3ccccc3Cl)cc2)n1`: under setting [1], the inhibition was 22.1%.

For the molecule `Cc1cc(CO)c2cccc(NC(=O)c3nc(C4CCNCC4)oc3C)c2n1`, the inhibition (PRVABC59, Concentration 49.95 uM, Number of replicates 2.0, Standard deviation 16.97136657317194 %) was 81.5% and the inhibition (PRVABC59, Concentration 99.9 uM, Number of replicates 2.0, Standard deviation 2.022315036184036 %) was determined as 88.9%.

Consider `Cc1cc(CO)c2cccc(NC(=O)[C@H]3CCNC3)c2n1`, for which the inhibition runs as follows: (PRVABC59, Concentration 49.95 uM, Number of replicates 2.0, Standard deviation 1.562551081581127 %) -4.16%; (PRVABC59, Concentration 99.9 uM, Number of replicates 2.0, Standard deviation 2.5850257028478962 %) 4.64%.

Turning to `Cc1cc(CO)c2cccc(NC(=O)c3nc(-c4ccccc4)oc3C(F)(F)F)c2n1`, the inhibition (PRVABC59, Concentration 49.95 uM, Number of replicates 2.0, Standard deviation 2.699761899961709 %) was found to be 15.3% and the inhibition (PRVABC59, Concentration 99.9 uM, Number of replicates 2.0, Standard deviation 2.5993991268892636 %) was determined as 24.8%.

For `Cc1cc(CO)c2cccc(Cc3ccccc3NC(=O)c3nc(C4CCNCC4)oc3C)c2n1`, the inhibition (PRVABC59, Concentration 49.95 uM, Number of replicates 2.0, Standard deviation 3.130141914719793 %) was determined as 12.3% and the inhibition (PRVABC59, Concentration 99.9 uM, Number of replicates 2.0, Standard deviation 0.6412983547468495 %) amounted to 60.8%.

For `Cc1cc(CO)c2cccc(Cc3cccc(NC(=O)c4nc(C5CCNCC5)oc4C)c3)c2n1`, the inhibition is -5.64% (PRVABC59, Concentration 49.95 uM, Number of replicates 2.0, Standard deviation 2.83494201600161 %) and -6.74% (PRVABC59, Concentration 99.9 uM, Number of replicates 2.0, Standard deviation 2.936734747350333 %).

On to `Cc1cc(CO)c2cccc(Cc3ccccc3NC(=O)c3nc(-c4ccccc4)oc3C(F)(F)F)c2n1`, for which the inhibition reads like this: (PRVABC59, Concentration 49.95 uM, Number of replicates 2.0, Standard deviation 1.8373680900098652 %) 5.06%; (PRVABC59, Concentration 99.9 uM, Number of replicates 2.0, Standard deviation 1.2469667752869535 %) 9.26%.

With `Cc1cc(N)c2cc(Cl)cc(Cl)c2n1`, for the setting “PRVABC59, Concentration 99.9 uM, Number of replicates 2.0, Standard deviation 12.824277322413067 %”, the inhibition is -8.83%.

With `COC(=O)c1ccc(F)c(Cn2cc(C3CCNCC3)c(C)n2)c1`, the inhibition by setting is: (PRVABC59, Concentration 49.5 uM, Number of replicates 2.0, Standard deviation 1.8234550992150553 %) 1.56%; (PRVABC59, Concentration 99.01 uM, Number of replicates 2.0, Standard deviation 0.947622366220452 %) 0.074%; (PRVABC59, Concentration 198.0 uM, Number of replicates 2.0, Standard deviation 0.08409628118336304 %) 3.65%.

Take `COc1cc(COc2cc(C)nc3ncnn23)nc(N2CCNCC2)n1`: the inhibition by setting is: (PRVABC59, Concentration 49.5 uM, Number of replicates 2.0, Standard deviation 2.68247440066745 %) 1.51%; (PRVABC59, Concentration 99.01 uM, Number of replicates 2.0, Standard deviation 1.6078501771858478 %) 0.374%; (PRVABC59, Concentration 198.0 uM, Number of replicates 2.0, Standard deviation 1.0644090707345926 %) 1.09%.
